“And” between values parts separate entries of the source, which are not always exact repeats. Equal entries are not always repeated. About 83,000 compounds went through this panel and 20% of them were active in at least one assay; those are over-represented in the sample as a whole.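 The test compound was applied at a single concentration to cells in 96-well plates for 48 hours, and percent growth was recorded.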 Values without a mark were called inactive. The source made the active and inactive calls. How the source made its calls: active means growth percent below 10; inactive means the rest.
Key:
Experiment in all cases: NCI-60 one-dose screen, 48 h (100 = growth as untreated, 0 = no growth, -100 = all killed)
[1] = tested on: T-47D breast; conditions: 10 µM unless noted
[2] = tested on: BT-549 breast; conditions: 10 µM unless noted
[3] = tested on: MDA-MB-435 melanoma; conditions: 10 µM unless noted
[4] = tested on: SW-620 colon; conditions: 10 µM unless noted
[5] = tested on: MCF7 breast
[6] = tested on: HCT-116 colon; conditions: 10 µM unless noted
[7] = tested on: HCC-2998 colon; conditions: 10 µM unless noted
[8] = tested on: KM12 colon; conditions: 10 µM unless noted

Row | SMILES | growth [1] | growth [2] | growth [3] | growth [4] | growth ([5]; 10 µM unless noted) | growth [6] | growth [7] | growth [8] | growth ([5]; 10 µM) [%] | growth ([5]; 100 µM)
1 | C=C1C(=O)O[C@H]2[C@H]1CC/C(COC(=O)NCc1ccc(Cn3c(=O)sn(CCCl)c3=O)cc1)=C\CC[C@@]1(C)O[C@@H]21 | 3.07% (active) | 59.4% | 79.4% | -20.3% (active) | 31.7% | -61.7% (active) | 120% | 95.2% |  | 
2 | C=C[C@H]1CCC/C=C/[C@@H]2C[C@H](O)C[C@H]2[C@H](O)/C=C/C(=O)O1 | -14% (active) | 0.705% (active) | 15% | -63.8% (active) | -50.1% (active) | -76.9% (active) | -62.4% (active) | -59.2% (active) |  | 
3 | Cc1ccccc1NC(=O)c1sc2nc3c(cc2c1N)C(=O)CCC3 | 43.9% | 55.6% | -12.9% (active) | 25.4% | 21.7% | 34.5% | 67% | 19.2% |  | 
4 | COc1cc(C2CC(c3cccc(Nc4ccnc5cc(Cl)ccc45)c3)=NN2C=O)cc(OC)c1OC (centres undefined) | -4.07% (active) | -36% (active) | -68.1% (active) | 13.1% | 2.77% (active) | 7.38% (active) | 37.4% | 9.52% (active) |  | 
5 | COc1cc(C2CC(c3ccccc3)=NN2C=O)ccc1Oc1ccnc2cc(Cl)ccc12 (centres undefined) | 33.6% | 46% | 36% | 87.9% | 50.5% | 54.7% | 87.4% | 49.9% |  | 
6 | Cc1cc(O)c2cc3c(O)c(O)ccc3cc2c1 | 104% | 109% | 123% | 114% |  |  | 114% | 108% | 139 | 4.83% (active) and -31.7% (active)
7 | COc1ccc(-c2nc(SCCC(C)C)nc(Nc3ccc(C(=O)O)cc3)c2C#N)cc1 | 71.7% | 82.6% | 99.3% | 101% | 80.5% | 84.4% | 104% | 86.3% |  | 
8 | NNc1ccc(S(N)(=O)=O)cc1 | 89.4% | 101% | 104% | 97.3% | 98% | 90.7% | 86.8% | 105% |  | 
9 | COc1ccc(N=C2CSc3nnc(-c4cc(F)c(Cl)cc4Cl)n3N2)cc1 | -20.1% (active) | -21.2% (active) | -45.6% (active) | -47.1% (active) | -34.3% (active) | -61.4% (active) | -71.4% (active) | -12.3% (active) |  | 
10 | CCn1c(Cc2ccccc2Nc2c(Cl)cccc2Cl)nnc1SCC(=O)Nc1ccccc1C(F)(F)F | 47.6% | 94.4% | 99.5% | 99.3% | 86.3% | 77.8% | 99.9% | 97.6% |  | 
11 | COc1ccc(-c2ccc(-c3ccc(C(=N)N)s3)s2)cc1 | -64% (active) | -81.3% (active) | -78.1% (active) | -69.1% (active) | -50.1% (active) | -47.8% (active) | -81% (active) | -86.8% (active) |  | 
12 | C/C(=N\Nc1ccc([N+](=O)[O-])cn1)c1ccc(N)cc1 | 103% | 100% | 96.5% | 112% | 85% | 97.8% | 102% | 95.5% |  | 
13 | CC1(C)CC(=O)c2cc3c(N)c(C(=O)Nc4ccc(Cl)cc4)sc3nc2C1 | 96.2% | 125% | 109% | 109% | 103% | 108% | 116% | 117% |  | 
14 | CN1C(=O)NC(Cc2c[nH]c3c(Cl)cccc23)C1=O (centres undefined) | 111% | 118% | 114% | 112% | 96.2% | 108% | 97.5% | 96.6% |  | 
15 | CN1C(=O)C(C2=NNC(c3ccccc3C(=O)O)C2)C(=O)N(C)C1=O (centres undefined) | 87.4% | 104% | 104% | 99.7% | 99.7% | 99.4% | 117% | 104% |  | 
16 | N#CCCn1cnc2c(N)ncnc21 | 95.4% | 103% | 102% | 102% | 97.1% | 99.1% | 113% | 106% |  | 

Row | SMILES | growth [1] | growth [2] | growth [3] | growth [4] | growth ([5]; 10 µM unless noted) | growth [6] | growth [7] | growth [8] | growth ([5]; 10 µM) [%] | growth ([5]; 100 µM)
17 | COc1ccc(NC(=O)Cn2c(=O)sc3c(-c4ccc(Cl)cc4)cc(-c4ccc(Cl)cc4)nc32)cc1 | 79.9% | 87.6% | 102% | 99.6% | 89.2% | 88.1% | 104% | 99.7% |  | 
18 | CCOC(=O)C#Cc1c(C(=O)OCC)nnn1[C@@H]1O[C@H](COC(C)=O)[C@@H](OC(C)=O)[C@H]1OC(C)=O | 60.2% | 111% | 104% | 13.6% | 41.8% | 92.4% | 105% | 109% |  | 
19 | S=C(Cc1ccccc1)N1CCN(c2ccccc2Cl)CC1 | 94.4% | 96.6% | 104% | 103% | 110% | 88.2% | 101% | 94.5% |  | 
20 | NC(N)=NC1CCCCC1 | 103% | 105% | 104% | 100% | 96.4% | 98.6% | 104% | -69% (active) |  | 
21 | CC(NC(=O)c1ccccc1)C(=O)Nc1ccccc1 (centres undefined) | 117% | 104% | 112% | 108% | 97.9% | 97.2% | 99.4% | 108% |  | 
22 | CCOC(=O)C1OC2(CCCC2)OC1C(=O)OCC (centres undefined) | 98.4% | 98.9% | 112% | 113% | 98.2% | 98% | 104% | 104% |  | 
23 | CCN(CC)c1ccc(/C=N/NC(=O)C[N+](C)(C)C)cc1 | 101% | 103% | 110% | 101% | 96.9% | 102% | 104% | 102% |  | 
24 | Cc1c(C(=O)CCl)c(=O)n(-c2ccccc2)n1C | 34.3% | 61.2% | 40% | 36.6% | 38.2% | 32% | 85.9% | 88.7% |  | 
25 | N/C(=N\O)c1ncc(-c2ccc(C(F)(F)F)cc2)c(NC2CCCCCC2)n1 | -57.3% [100 µM] (active) | -93.2% [100 µM] (active) | -84.2% [100 µM] (active) | -67.4% [100 µM] (active) | -92.8% [100 µM] (active) | -95.8% [100 µM] (active) | -95.6% [100 µM] (active) | -90.1% [100 µM] (active) |  | 
26 | CC(C)[C@@H]1C=C2CC[C@H]3[C@](C)(CN)CCC[C@]3(C)[C@H]2CC1 | 53.8% | 90.7% | -23% (active) | -65.8% (active) | -44.3% (active) | 31.3% | -40.1% (active) | 37.8% |  | 
27 | Cc1cccc2nc3ccccc3c(Nc3ccc(NS(C)(=O)=O)cc3)c12 | 37.1% | 81.7% | 78.6% | 34.2% | 24.8% | 31.8% | 75.5% | 55.5% |  | 
28 | CC(C)(C)[Si](C)(C)OC1[C@@H](O[Si](C)(C)C(C)(C)C)[C@@H](CNC(=O)NC(=O)NC(=O)CCl)O[C@H]1n1cnc2c(NC(=O)Nc3ccccc3)ncnc21 (some centres undefined) | 77% | 71.7% | 76.3% | 85.4% | 37.8% | 17.6% | 75.5% |  |  | 
29 | CCCCCCCCCCCCCCCCCC1=NCCN1CCO | 95% | 91.5% | 101% | 65.2% | 74.3% | 65.1% | 61.3% |  |  | 
30 | Clc1cc(Cl)cc(-c2cnc3nonc3n2)c1 | 59.8% | 95.6% | 103% | 63.9% | 69.5% | 72.9% | 97.5% | 90% |  | 
31 | COc1ccc2nc3ccccc3c(NCc3ccc(Cl)cc3)c2c1 | 49.3% | 50.2% | 24.1% | 12.8% | -56.4% (active) | 6.81% (active) | -87.6% (active) | 40.1% |  | 
32 | O=C(c1ccccc1)c1cccc(C(Br)Br)c1 | 88.4% | 99.4% | 30.9% | 66.3% | 65.6% | 65.9% | 94% | 75.2% |  | 
